Measured values published in PubChem BioAssay (NCATS).
Inconclusive results are not listed. Unmarked numbers belong to inactive results. The source made the active and inactive calls. Calls follow the shape of the dose curve; as a rule, active = well fitted inhibition curve with a large enough effect; inconclusive = small, poorly fitted or top-dose-only effect; inactive = flat fitted curve, though single readings scatter.

Each compound was assayed against Calcium and integrin-binding protein 1 (Homo sapiens) (UniProt Q99828) (assay: Primary qHTS for Identification of Calcium Integrin Binding Protein 1 (CIB1) Competitor (AID 1508620;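 also: GST tagged CIB1 binding a fluorescein labelled alphaIIb integrin peptide tracer; top concentration of the series differs between compounds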)). Conditions: CIB1-GST / FITC-alphaIIb peptide fluorescence polarization; series mostly up to 114 µM; activity change, negative = inhibition: at the top concentration.
How it was run: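 Fluorescence polarization competition: CIB1-GST (1 uM final) preincubated with compound 15 min at room temperature, then FITC-labeled alphaIIb peptide (100 nM final) added for another 15 min. Polarization read at Ex 480/Em 540.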
% is scaled to controls: 0 for no effect and ±100 for the full control effect.

Calcium and integrin-binding protein 1 (Homo sapiens), sequence (Q99828 whole entry, looked up): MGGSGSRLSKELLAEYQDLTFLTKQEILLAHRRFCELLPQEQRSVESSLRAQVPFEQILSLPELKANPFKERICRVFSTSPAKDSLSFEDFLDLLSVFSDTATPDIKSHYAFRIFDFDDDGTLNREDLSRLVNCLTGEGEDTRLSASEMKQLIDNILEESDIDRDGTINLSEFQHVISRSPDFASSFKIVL

| SMILES | activity change, negative = inhibition | Potency |
| --- | --- | --- |
| O=C(O)c1cccc(-n2cccc2)c1 | -0.414% | – |
| O=C(O)CN1C(=O)/C(=C/c2ccc(-c3cccc(Cl)c3)o2)SC1=S | 58.9% | – |
| COC(=O)c1ccnc(NCc2ccc(O)c3ncccc23)c1 | -3.23% | – |
| CC(=O)Nc1ccc(OCc2cccc(-c3nc4ccccc4c(=O)n3Cc3ccco3)c2)cc1 | -19.1% | – |
| Cc1nc(NCc2ccc(-c3ccnc(C(F)(F)F)c3)cc2)c2ccccc2n1 | 23.5% | – |
| Cc1ccc(C(=O)Oc2ccc(-c3nc4ccccc4[nH]3)cc2)cc1Br | -3.94% | – |
| O=C(Nc1cc(F)cc(F)c1)Nc1nnc(-c2ccncc2)s1 | 8.45% | – |
| Fc1cc(Nc2nc(-c3ccncc3)nc3ccccc23)ccc1C(F)(F)F | 2.78% | – |
| Cc1ccc(OCCn2c(CCNC(=O)C3CC3)nc3ccccc32)cc1 | 16.1% | – |
| O=C(NCc1ccccc1)n1cc(P(=S)(c2ccccc2)c2ccccc2)c2ccccc21 | -0.464% | – |
| Cc1c(P(=S)(c2ccccc2)c2ccccc2)c2ccccc2n1C(=O)Cc1ccccc1 | 0.757% | – |
| COc1cccc(C2c3c(ncn(-c4cccnc4)c3=N)Oc3ccc4ccccc4c32)c1 (centres undefined) | 2.7% | – |
| CC(C)(C)OC(=O)N1CCN(c2ccc(NCc3cc(-c4ccc(C#N)cc4)co3)cc2)CC1 | 3.56% | – |
| CC(=O)N1CCN(c2ccc(NCc3ccc(-c4ccc(Br)cc4)o3)cc2)CC1 | -4.01% | – |
| Cc1ccnc(NC(=S)N2CCN(c3ccc(C(F)(F)F)cc3[N+](=O)[O-])CC2)c1 | -9.39% | – |
| Cc1ccnc(NC(=S)Nc2cccc([S+](=O)([O-])Nc3ccccc3F)c2)c1 | -3.8% | – |
| O=C1c2ccccc2NC(c2ccc(-c3ccc(F)cc3)o2)N1O (centres undefined) | -16.1% | – |
| Cc1ccc2nsnc2c1S(=O)(=O)Nc1cccc2cccnc12 | -4.15% | – |
| Oc1ccc(CNc2cccc(C(F)(F)F)c2)c2cccnc12 | 15% | – |
| Cn1cc(C[C@H](C(=O)O)N2C(=O)c3ccc(C(=O)O)cc3C2=O)c2ccccc21 | -3.89% | – |

| SMILES | activity change, negative = inhibition | Potency |
| --- | --- | --- |
| Cc1ccc2nc(NC3=NC4(CCCC4)C4=C(CCCC4=O)N3)oc2c1 | -16% | – |
| N[C@@H](CCC(=O)O)C(=O)Nc1ccc(Cl)cc1C(=O)c1ccc[nH]1 | 5.16% | – |
| CCCN(C)c1ncnc2ccc(-c3ccc4c(c3)OCO4)cc12 | -0.106% | – |
| O=C(NCCc1nc2ccccc2n1CCOc1ccccc1[N+](=O)[O-])C1CCCCC1 | -1.21% | – |
| Cc1ccnc(NC(=S)N2CCN(c3ccc4ccccc4n3)CC2)c1 | -20.8% | – |
| Cc1ccc(-c2ccc(CNc3nc(-c4ccccc4C(C)C)ncc3F)cc2)cn1 | 0.852% | – |
| FC(F)(F)c1ccccc1-c1nc(NCc2ccccc2)c2ccccc2n1 | 1.56% | – |
| COc1cc(O)c(C(CC(=O)N2CC(C)CC(C)C2)c2ccc(O)cc2)c(OC)c1 (centres undefined) | 4.16% [at 228 µM] | – |
| N#Cc1ccc(-c2ccc(CNc3ccc(N4CCOCC4)cc3)o2)cc1 | -7.24% | – |
| COc1ccc(-c2nnc3n2N=C(c2ccccc2OC)CS3)c(OC)c1 | -0.164% | – |
| Cc1cc(C)nc(NC(=S)N2CCN(c3ccc(F)cc3F)CC2)c1 | – | inactive |
| O=C1CCCC2=C1C(c1[nH]ncc1Cl)N=C(Nc1ccccc1)N2 (centres undefined) | -6.72% | – |
| Cc1cc2c(s1)c1cnn(Cc3cc(F)ccc3C)c(=O)c1n2C | -0.189% | – |
| O=C(Nc1ccc2c(c1)OCCO2)c1ccc(-c2nc3ccccc3[nH]2)cc1 | 1.12% | – |
| CC(O)c1cc2c(s1)c1cnn(Cc3ccccc3F)c(=O)c1n2C (centres undefined) | -0.526% | – |
| O=C(/C=C/c1ccc(F)cc1)Nc1cccc([S+](=O)([O-])Nc2ccccc2F)c1 | – | inactive |
| CN(C)c1cnc2c(O)ccc(C(=O)O)c2c1 | -20% | – |
| O=S(=O)(c1ccc2c(c1)OCCO2)C1CCN(S(=O)(=O)c2c(F)cccc2F)CC1 | -1.55% | – |
| N#Cc1ccc(S(=O)(=O)N2CCN(S(=O)(=O)c3ccc4c(c3)OCCO4)CC2)cc1 | -2.97% | – |
